Among the data in PubChem BioAssay (EPA / NIEHS) are outcome and AC50 values, retold here.

The nature of assay [1]: BSK_BT_PBMCCytotoxicity: PBMC Cytotoxicity Assessment in the BioMAP Diversity Plus: BT Assay (AID 2284225).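 Note: PBMC viability measured by Alamar Blue dye reduction fluorescence.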 As to conditions: primary human B cells with PBMC. The method in brief: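 Viability by Alamar Blue reduction (6 h, ex/em 546/580 nm) after 90 h culture of SEB/TSST-1-activated PBMC (20 ng/mL each) given compound 1 h before activation. DMSO served as baseline for curve fitting.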

Read-out in assay [2]: Secreted IgG (sIgG), gene 3500
As to the kind of experiment: BSK_BT_sIgG: BioMAP Diversity Plus: BT Assay for Secreted IgG (sIgG) Biomarker Activity (AID 2284226). As to conditions: primary human B cells with PBMC. The method in brief: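 Cells (B cells with peripheral blood mononuclear cells) are dosed, cultured 24 h, then supernatant IgG is measured by ELISA. DMSO serves as negative control; curves are fitted for signal increase.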

Assay [3] is described as follows: BSK_BT_Bcell_Proliferation: Viability Assessment in the BioMAP Diversity Plus: BT Assay for B cell Proliferation (AID 2284227). The conditions noted are these: primary human B cells with PBMC. The procedure, abridged:
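Human B cells co-cultured with PBMC were dosed with test chemicals and relative cell number was quantified by SRB staining at 72 h. Cells were fixed in 10% TCA, stained with 0.1% SRB and read at 560 nm. Activity was fitted in the positive direction against DMSO.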

Read-out in assay [4]: Interleukin 6 (IL6), IL6 (gene 3569)
As to the kind of experiment: BSK_BT_xIL6: BioMAP Diversity Plus: BT Assay for Interleukin 6 (IL6) Biomarker Activity (AID 2284228). The conditions noted are these: primary human B cells with PBMC. The procedure, abridged: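 Human B cell/PBMC co-culture; secreted IL-6 quantified by Luminex xMAP 24 h after chemical dosing, fitted relative to DMSO. Parallel PBMC viability by Alamar Blue after 1 h pretreatment, 20 ng/mL SEB and TSST-1, 90 h incubation.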

Read-out in assay [5]: Interleukin 17A (IL17A), IL17A (gene 3605)
As to the kind of experiment: BSK_BT_xIL17A: BioMAP Diversity Plus: BT Assay for Interleukin 17A (IL17A) Biomarker Activity (AID 2284229). The conditions noted are these: primary human B cells with PBMC. The procedure, abridged: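 Co-culture of human B cells and PBMC, dosed for 24 h in 96-well format. Secreted IL-17A measured with Luminex xMAP; gain-direction fitting against DMSO as baseline.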

Read-out in assay [6]: Tumor necrosis factor (Homo sapiens) (UniProt P01375)
As to the kind of experiment: BSK_BT_xTNFa: BioMAP Diversity Plus: BT Assay for Tumor necrosis factor alpha (TNF-alpha) Biomarker Activity (AID 2284230). The conditions noted are these: primary human B cells with PBMC. The procedure, abridged:
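B cells with PBMC in co-culture, dosed and sampled at 24 h; secreted TNF-alpha measured by Luminex xMAP bead assay. Activity fitted in the gain direction against DMSO as negative control and baseline.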

Read-out in assay [7]: Vascular cell adhesion molecule 1 (VCAM1), VCAM1 (gene 7412)
Description: BSK_MyoF_VCAM1: BioMAP Diversity Plus: MyoF Assay for Vascular cell adhesion molecule 1 (VCAM1) Biomarker Activity (AID 2284231). As to conditions: primary human lung fibroblasts. The procedure, abridged:
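Primary human lung fibroblasts (BioMAP MyoF system) dosed with chemical, VCAM-1 measured by ELISA 24 hours later. Fitted in the positive direction against DMSO; parallel SRB staining assessed cytotoxicity.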

SMILES strings stand for the structures. Calls of active or inactive are those of the source. Rule for the calls: active = hit-call score of the fitted dose curve at least 0.9, where 1 is the maximum; inactive = score below 0.9.

Sequence of Tumor necrosis factor (Homo sapiens) (P01375 whole entry, looked up): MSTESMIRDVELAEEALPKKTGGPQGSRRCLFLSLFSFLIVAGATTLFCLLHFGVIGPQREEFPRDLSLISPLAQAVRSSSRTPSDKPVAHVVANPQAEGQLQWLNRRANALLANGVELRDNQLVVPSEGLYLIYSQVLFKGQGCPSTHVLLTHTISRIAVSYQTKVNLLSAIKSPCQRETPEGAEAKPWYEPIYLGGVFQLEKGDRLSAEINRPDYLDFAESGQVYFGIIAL

`O=C1OC2(c3ccccc31)c1ccc(O)c(Br)c1Oc1c2ccc(O)c1Br`: the result in assay [1], in assay [2], in assay [3], in assay [4], in assay [5] and in assay [6] was inactive. Moreover, in assay [7], the outcome was inactive.

As to `COc1cc(Cl)c(OC)cc1N`, the outcome in assay [1], in assay [2], in assay [3], in assay [4], in assay [5] and in assay [6] was inactive. Also, the outcome in assay [7] was inactive.

As for `Cc1cc(CCC(=O)OCCOCCOCCOC(=O)CCc2cc(C)c(O)c(C(C)(C)C)c2)cc(C(C)(C)C)c1O`, the outcome in assay [1], in assay [2], in assay [3], in assay [4], in assay [5] and in assay [6] was inactive. Also, the outcome in assay [7] was inactive.

Take `C=C(C)C(=O)OCCOCCOCCOC(=O)C(=C)C`: the outcome in assay [1], in assay [2], in assay [3], in assay [4], in assay [5] and in assay [6] was inactive. The outcome in assay [7] was inactive.

For `CC(C)(C)CC(C)(C)c1ccc(OCCOCC[N+](C)(C)Cc2ccccc2)cc1`, the AC50 is 8.02 µM (active) in assay [1]; 1.57 µM (active) in assay [2]; 5 µM (active) in assay [3]; 8.48 µM (active) in assay [5]; 5 µM (active) in assay [6]; 8.24 µM (active) in assay [7]. Further, the result in assay [4] was inactive.

As for `IC(I)I`, the result in assay [1], in assay [2], in assay [3], in assay [4], in assay [5] and in assay [6] was inactive. Also, the result in assay [7] was inactive.

Turning to `C[C@@H]1CCN(C(=O)[C@H](CCCN=C(N)N)NS(=O)(=O)c2cccc3c2NC[C@H](C)C3)[C@@H](C(=O)O)C1`, the outcome in assay [1], in assay [2], in assay [3], in assay [4], in assay [5] and in assay [6] was inactive. Moreover, the result in assay [7] was inactive.

Turning to `CN(c1nccc(=O)[nH]1)C1CCN(c2nc3ccccc3n2Cc2ccc(F)cc2)CC1`, the outcome in assay [1], in assay [3], in assay [4], in assay [5] and in assay [6] was inactive. In addition, the AC50 in assay [2] was 14.6 µM (active); in assay [7], 3.1 µM (active).

`CC(=O)Nc1ccc(C(=O)CCl)cc1`: the AC50 in assay [1] is 5.36 µM (active); in assay [2] it was 2.21 µM (active); in assay [3], 5.39 µM (active); in assay [4], 3.46 µM (active); in assay [5] it was 2.25 µM (active); in assay [6] it was 8.47 µM (active). The AC50 in assay [7] is 23.9 µM (active).

With `CN(C)C(=S)SC(=S)N(C)C`, the AC50 in assay [1] is 0.396 µM (active); in assay [2], 0.244 µM (active); in assay [3] it was 0.436 µM (active); in assay [4], 0.6 µM (active); in assay [5], 0.367 µM (active); in assay [6] it was 0.504 µM (active). Further, in assay [7], the AC50 was 35.5 µM (active).

`CCCCCC(C=O)=Cc1ccccc1`: the result in assay [1], in assay [3], in assay [4], in assay [5] and in assay [6] was inactive. The figures for the half-maximal activity concentration (AC50) in assay [2] and in assay [7] were 26.9 µM (active) and 34.2 µM (active), respectively.

`CC(C)(N=C=O)c1cccc(C(C)(C)N=C=O)c1`: the outcome in assay [1], in assay [2], in assay [3], in assay [4], in assay [5] and in assay [6] was inactive. For the same compound, in assay [7], the result was inactive.

For `CC1(C)C2=CCCC(C)(C)[C@]23CC[C@H]1C3`, the outcome in assay [1], in assay [3], in assay [4], in assay [5] and in assay [6] was inactive. Besides, the AC50 in assay [2] was 20 µM (active); in assay [7], 31.9 µM (active).

As to `COc1ccc(OC)c(N=Nc2c(O)ccc3ccccc23)c1`, the outcome in assay [1], in assay [3], in assay [4], in assay [5] and in assay [6] was inactive. In addition, the half-maximal activity concentration (AC50) in assay [2] is 9.86 µM (active); in assay [7], 9.05 µM (active).

`Clc1cc(Cl)c(-c2c(Cl)c(Cl)cc(Cl)c2Cl)cc1Cl`: the result in assay [1], in assay [2], in assay [3], in assay [4], in assay [5] and in assay [6] was inactive. Further, the AC50 in assay [7] is 2.76 µM (active).

Turning to `C1=CC2C3C=CC(C3)C2C1` (configuration not stated), the outcome in assay [1], in assay [2], in assay [3], in assay [4], in assay [5] and in assay [6] was inactive. Also, in assay [7], the result was inactive.

Regarding `CCN(CC)C(=O)N(CC)CC`, the outcome in assay [1], in assay [2], in assay [3], in assay [4], in assay [5] and in assay [6] was inactive. Also, in assay [7], the outcome was inactive.

In the case of `CSCCC=O`, the outcome in assay [1], in assay [2], in assay [3], in assay [4], in assay [5] and in assay [6] was inactive. The outcome in assay [7] was inactive.

Consider `COc1ccc(CCN2CCC(Nc3nc4ccccc4n3Cc3ccc(F)cc3)CC2)cc1`, for which the AC50 was 7.27 µM (active) in assay [1]; 3.17 µM (active) in assay [2]; 5.84 µM (active) in assay [3]; 3.52 µM (active) in assay [4]; 3.17 µM (active) in assay [5]; 7.19 µM (active) in assay [6]. Also, the concentration at half-maximal activity (AC50) in assay [7] is 5 µM (active).

For `CC(=O)c1c(C)c([N+](=O)[O-])c(C(C)(C)C)c([N+](=O)[O-])c1C`, the result in assay [1], in assay [3], in assay [4], in assay [5], in assay [6] and in assay [7] was inactive. Further, the AC50 in assay [2] was 30.5 µM (active).

For the compound `CN(C)C(=O)Nc1ccc(Oc2ccc(Cl)cc2)cc1`, the outcome in assay [1], in assay [3], in assay [4], in assay [5], in assay [6] and in assay [7] was inactive. In assay [2], the AC50 was 20 µM (active).

As a reminder, the AC50 is the concentration at which the activity in the assay is half-maximal.
